Source: PubChem BioAssay AID1159580 (chemical genetic matrix, 2015)
About 2,000 (36%) of roughly 5,500 compounds were called active. Roughly 18% stayed inconclusive and do not appear here. No stated cut-off is given here; in the data, active means normalized growth mostly below about 0.91 (no sharp cut-off); inconclusive means no clear call, values can overlap the other calls; inactive means mostly above about 0.92. Some of the results follow.

Assay: chemical genetic growth profiling, strain panel (AID 1159580);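 further: tested at 20 µM; growth read once vehicle control cultures reached saturation at 30 °C; 1 = growth at the plate median or of vehicle wells; lower values mean less growth of the strain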
Details: growth OD
[1] = S. cerevisiae deletion strains, locus YAL013W, strain DEP1, hits give low values
[2] = S. cerevisiae deletion strains, locus YBR229C, strain ROT2, hits give low values
[3] = S. cerevisiae deletion strains, locus YDL101C, strain DUN1, hits give low values
[4] = S. cerevisiae deletion strains, locus YDR150W, strain NUM1, hits give low values
[5] = S. cerevisiae deletion strains, locus YEL061C, strain CIN8, hits give low values
[6] = S. cerevisiae deletion strains, locus YGR078C, strain PAC10, hits give low values
[7] = S. cerevisiae deletion strains, locus YGR229C, strain SMI1, hits give low values
[8] = S. cerevisiae deletion strains, locus YHR030C, strain SLT2, hits give low values
[9] = S. cerevisiae deletion strains, locus YHR087W, strain rtc3, hits give low values
[10] = S. cerevisiae deletion strains, locus YJR043C, strain POL32, hits give low values
[11] = S. cerevisiae deletion strains, locus YJR075W, strain HOC1, hits give low values
[12] = S. cerevisiae deletion strains, locus YLR039C, strain RIC1, hits give low values
[13] = S. cerevisiae deletion strains, locus YLR058C, strain SHM2 (second series), hits give low values
[14] = S. cerevisiae deletion strains, locus YLR085C, strain ARP6, hits give low values
[15] = S. cerevisiae deletion strains, locus YLR262C, strain YPT6, hits give low values
[16] = S. cerevisiae deletion strains, locus YML094W, strain GIM5, hits give low values
[17] = S. cerevisiae deletion strains, locus YMR219W, strain ESC1, hits give low values
[18] = S. cerevisiae deletion strains, locus YMR263W, strain SAP30, hits give low values
[19] = S. cerevisiae deletion strains, locus YNL153C, strain GIM3, hits give low values
[20] = S. cerevisiae deletion strains, locus YNL298W, strain CLA4 (second series), hits give low values
[21] = S. cerevisiae deletion strains, locus YNL322C, strain KRE1, hits give low values
[22] = S. cerevisiae deletion strains, locus YNR030W, strain Alg12, hits give low values
[23] = S. cerevisiae deletion strains, locus YOL006C, strain TOP1, hits give low values
[24] = S. cerevisiae deletion strains, locus YPL055C, strain LGE1, hits give low values
[25] = S. cerevisiae deletion strains, locus YPL241C, strain CIN2, hits give low values
[26] = S. cerevisiae deletion strains, locus YPR135W, strain CTF4, hits give low values
[27] = S. cerevisiae strains, strain wild type, hits give low values

Measured: normalized growth

COc1cccc(-c2nc(C#N)c(N)o2)c1
active: [7] 0.938
inactive: [1] 0.987 | [2] 0.996 | [3] 0.995 | [4] 0.983 | [5] 1.02 | [6] 0.996 | [8] 0.708 | [9] 1 | [10] 0.968 | [11] 0.992 | [12] 0.945 | [13] 0.99 | [14] 0.79 | [15] 0.979 | [16] 1.01 | [17] 0.989 | [18] 0.944 | [19] 0.987 | [20] 0.946 | [21] 1.01 | [22] 0.989 | [23] 0.796 | [24] 0.966 | [25] 0.953 | [26] 0.871 | [27] 0.958

c1cc2c(cc1N=C1SCC3CCCCN13)OCO2 (configuration not stated)
inactive: [1] 1 | [2] 1.01 | [3] 1.02 | [4] 1.05 | [5] 0.991 | [6] 1.01 | [7] 0.997 | [8] 1.05 | [9] 0.995 | [10] 1.03 | [11] 1.03 | [12] 0.983 | [13] 1 | [14] 0.932 | [15] 1.12 | [16] 0.973 | [17] 1 | [18] 1.01 | [19] 1.02 | [20] 0.974 | [21] 1 | [22] 1 | [24] 0.996 | [25] 0.953 | [26] 1.05 | [27] 1

NC(=S)COc1ccccc1Cl
active: [14] 0.624 | [20] 0.799 | [23] 0.294
inactive: [1] 0.998 | [2] 0.985 | S. cerevisiae deletion strains, locus YCL061C, strain MRC1, hits give low values 1 | [3] 1 | S. cerevisiae deletion strains, locus YDL134C, strain PPH21, hits give low values 0.981 | [4] 0.998 | [5] 0.931 | [6] 1.03 | [8] 0.794 | [9] 1.04 | S. cerevisiae deletion strains, locus YJL187C, strain SWE1, hits give low values 0.983 | [10] 0.994 | [11] 1.01 | S. cerevisiae deletion strains, locus YKL190W, strain CNB1, hits give low values 0.968 | [12] 0.796 | [13] 0.982 | [15] 0.887 | [16] 0.947 | [17] 0.982 | [18] 1.01 | [19] 0.971 | [21] 0.994 | [22] 0.95 | [24] 1.04 | [25] 0.891 | [26] 0.801
